Sfp inh – blocks B. subtilis Sfp PPTase activity; Q9F4F7; Biochemical Sfp PPTase activity, qHTS; Potency, µM, for inactives: largest response in the series, negative = inhibition, most hits filed as inhibitors; hit rate 3.5% among 310,000; AID 1490;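 also: the enzyme is Sfp with the accession as filed and its product quenches rhodamine fluorescence; 0% = enzyme reaction without inhibitor and -100% = no enzyme wells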
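Fluorescence-quenching assay: 15 nM Sfp-PPTase preincubated 15 min at room temperature with compound, then 5 uM rhodamine-CoA and 12.5 uM BHQ-2-labelled YbbR peptide added. Fluorescence (ex 525/em 598 nm) read at start and after 30 min; difference gives rate.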
PLK1 PBD block – blocks phosphopeptide binding to human PLK1 polo-box domain. P53350. Plk1 PBD binding of FITC phosphopeptide, fluorescence polarization. Potency, µM, inactives show max response, negative = inhibition, usual class: inhibitors. hit rate 2.8% among 360,000; also: series mostly up to about 57 µM; % is scaled to controls: 0 for no effect and ±100 for the full control effect; nearly all actives have a fitted effect of over 65% in size
G9a inh – G9a (human) methyltransferase inhibition; Potency, µM (series often up to 102 µM), inactives show top-dose activity, negative = inhibition, usual class: inhibitors; hit rate 8.8% among 350,000; G9a H3K9 monomethylation, AlphaScreen, 2 h; also: % is scaled to controls: 0 for no effect and ±100 for the full control effect; nearly all actives have a fitted effect of over 75% in size
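Methyltransferase reactions run at room temperature for 2 h (20 nM enzyme, 500 nM biotin-H3K9 peptide, 20 uM SAM) after a 15 min compound preincubation; product detected by AlphaScreen beads and anti-H3K9me1 antibody.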
BAZ2B inh – BAZ2B (human) inhibition. hit rate 4.4% among 360,000. Potency, µM (series often up to 114 µM), without a hit: top-dose activity change, negative = inhibition, actives largely listed as inhibitors. AID 504333. AlphaScreen BAZ2B-H3K14Ac peptide displacement. Q9UIF8; also: % is scaled to controls: 0 for no effect and ±100 for the full control effect; nearly all actives have a fitted effect of over 60% in size
Target sequence (Q9UIF8 whole entry, looked up): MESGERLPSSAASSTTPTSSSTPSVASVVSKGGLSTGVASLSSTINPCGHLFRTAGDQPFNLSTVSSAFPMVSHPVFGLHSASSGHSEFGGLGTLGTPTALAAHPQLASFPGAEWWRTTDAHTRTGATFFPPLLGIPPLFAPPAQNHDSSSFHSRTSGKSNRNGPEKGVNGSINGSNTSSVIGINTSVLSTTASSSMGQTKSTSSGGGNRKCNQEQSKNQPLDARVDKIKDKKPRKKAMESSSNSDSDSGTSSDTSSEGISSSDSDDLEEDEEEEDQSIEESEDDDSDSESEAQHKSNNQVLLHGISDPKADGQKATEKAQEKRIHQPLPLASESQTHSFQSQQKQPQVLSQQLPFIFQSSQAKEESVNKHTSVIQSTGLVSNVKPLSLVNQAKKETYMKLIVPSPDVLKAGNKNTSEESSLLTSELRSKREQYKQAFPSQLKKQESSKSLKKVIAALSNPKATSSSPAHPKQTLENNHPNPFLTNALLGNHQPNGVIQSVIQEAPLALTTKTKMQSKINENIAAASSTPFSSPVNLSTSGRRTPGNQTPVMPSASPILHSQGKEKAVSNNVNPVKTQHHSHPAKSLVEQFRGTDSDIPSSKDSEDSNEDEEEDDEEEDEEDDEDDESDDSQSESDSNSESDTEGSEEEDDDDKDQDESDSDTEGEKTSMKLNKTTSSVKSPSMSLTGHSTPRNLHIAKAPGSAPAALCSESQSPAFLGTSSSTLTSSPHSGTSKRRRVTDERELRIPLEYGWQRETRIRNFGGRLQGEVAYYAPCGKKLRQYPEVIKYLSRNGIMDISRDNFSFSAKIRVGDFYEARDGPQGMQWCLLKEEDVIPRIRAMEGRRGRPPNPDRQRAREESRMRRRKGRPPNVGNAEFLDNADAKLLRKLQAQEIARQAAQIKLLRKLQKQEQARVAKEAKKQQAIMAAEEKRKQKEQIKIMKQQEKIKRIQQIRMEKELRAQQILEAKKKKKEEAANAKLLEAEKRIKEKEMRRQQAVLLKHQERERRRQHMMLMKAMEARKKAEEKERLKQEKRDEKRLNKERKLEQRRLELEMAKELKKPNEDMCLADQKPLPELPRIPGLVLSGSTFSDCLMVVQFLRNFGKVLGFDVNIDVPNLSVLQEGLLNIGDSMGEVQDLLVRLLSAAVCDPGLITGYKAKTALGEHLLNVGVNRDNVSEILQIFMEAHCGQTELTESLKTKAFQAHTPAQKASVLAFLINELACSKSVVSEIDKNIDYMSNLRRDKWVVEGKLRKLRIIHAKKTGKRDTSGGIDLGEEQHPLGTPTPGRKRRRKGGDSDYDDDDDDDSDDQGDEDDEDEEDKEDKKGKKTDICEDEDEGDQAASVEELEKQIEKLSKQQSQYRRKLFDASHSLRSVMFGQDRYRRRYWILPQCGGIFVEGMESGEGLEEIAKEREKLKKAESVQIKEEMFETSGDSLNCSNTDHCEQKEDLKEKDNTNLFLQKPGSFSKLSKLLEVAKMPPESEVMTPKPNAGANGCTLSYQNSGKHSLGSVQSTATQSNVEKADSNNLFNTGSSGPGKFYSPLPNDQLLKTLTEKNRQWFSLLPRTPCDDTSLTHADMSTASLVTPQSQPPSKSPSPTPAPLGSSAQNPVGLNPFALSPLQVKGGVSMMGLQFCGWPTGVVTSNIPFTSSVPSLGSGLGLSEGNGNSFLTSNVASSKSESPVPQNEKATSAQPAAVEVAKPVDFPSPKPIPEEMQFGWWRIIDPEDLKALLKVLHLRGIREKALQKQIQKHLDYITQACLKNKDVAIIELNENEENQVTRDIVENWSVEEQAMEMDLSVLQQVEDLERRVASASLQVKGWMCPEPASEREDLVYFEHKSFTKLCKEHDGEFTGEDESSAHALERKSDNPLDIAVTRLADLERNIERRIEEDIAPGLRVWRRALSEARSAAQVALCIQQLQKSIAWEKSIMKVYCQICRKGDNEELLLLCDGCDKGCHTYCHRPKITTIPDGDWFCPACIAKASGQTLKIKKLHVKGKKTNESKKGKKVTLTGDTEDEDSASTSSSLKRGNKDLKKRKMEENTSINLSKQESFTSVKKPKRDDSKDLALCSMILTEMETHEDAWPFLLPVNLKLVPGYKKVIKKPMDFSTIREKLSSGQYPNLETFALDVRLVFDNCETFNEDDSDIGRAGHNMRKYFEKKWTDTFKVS
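AlphaScreen luminescence quantifies BAZ2B engagement of H3K14Ac peptide; the protein and biotinylated peptide are both at 50 nM final, buffer PBS pH 7.4 with 0.01% Tween-20, all steps at room temperature.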
JMJD2A Tudor – blocks the human JMJD2A Tudor domain | O75164 | Potency, µM (titrated, usually from 114 µM), inactives show top-dose activity change, negative = inhibition, most hits filed as inhibitors | AlphaScreen JMJD2A-Tudor / H3K4me3 peptide binding | hit rate 4.4% among 390,000; also: % is scaled to controls: 0 for no effect and ±100 for the full control effect; nearly all actives have a fitted effect of over 50% in size
HP1b chromo inh – blocks HP1-beta chromodomain binding to methylated histone tails; AlphaScreen HP1-beta / biotin-H3K9me3 peptide binding; Potency, µM (highest dose often 114 µM), inactives show at the highest dose activity change, negative = inhibition, usual class: inhibitors; hit rate 0.56% among 390,000; AID 540317; also: nearly all actives have a fitted effect of over 70% in size
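AlphaScreen: HP1-beta (50 nM) preformed 30 min with biotin-H3(1-18)K9me3 peptide (50 nM) in PBS pH 7.4, 0.01% Tween-20. Compound added for 30 min at RT, then streptavidin donor/nickel chelate acceptor beads (10 ug/mL) for 30 min.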
Numbers without * were called inactive; ? = inconclusive; / = not tested or not shown; [ ] = another dose, or the depositor's remark. Sampled rows, rich in hits. Any-hit rate of the full collection: about 12%. Calls follow the shape of the dose curve; as a rule, active = well fitted curve in the direction sought with a large enough effect; inconclusive = small, poorly fitted or top-dose-only effect, or another doubt; inactive = no such curve, though single readings can be large; an effect the other way counts as inactive or inconclusive. Potency is read from the fitted curve at half-maximal effect.

SMILES	Sfp inh	PLK1 PBD block	G9a inh	BAZ2B inh	JMJD2A Tudor	HP1b chromo inh
COc1cccc(Cn2c(=O)c(-c3cccs3)nc3cnc(N(C)C)nc32)c1	37.9%	/	10.6%[0.501 µM]	/	/	/
O=C(Cc1ccccc1)Nc1ccc(N2CCCC2)cc1	?	-4.0%	8.91µM*	?	?	-6.0%
CCCCN1C(=O)C(CC(=O)NCc2cccc3ccccc23)CC(C(=O)N2CCOCC2)=C1C (stereo not given)	/	-2.3%	/	/	/	/
CC(C)Oc1ccc(OCCSc2nc3ccccc3n2CC(=O)O)cc1	-1.2%	-10.7%	50.1µM*	-28.7%	-14.6%	13.5%
CC1CCN(CCOCCSc2ccc(Cl)cc2)CC1	-18.7%	-15.2%	/	50.1µM*	7.08µM*	?
Fc1ccc(CNc2nc3c(-c4ccc(F)cc4)nnn3c3ccccc23)cc1	/	/	-2.5%[59 µM]	4.7%	-4.6%	29.4%
COc1cc(/C=C(\C#N)c2nc3ccccc3s2)cc([N+](=O)[O-])c1O	-29.1%	21.2µM*	15.8µM*	12.6µM*	11.2µM*	20µM*
COc1ccc(O)c(C(=O)/C=C/c2cc3ccccc3o2)c1	12.0%	-3.9%	?	11.2µM*	28.2µM*	3.55µM*
COc1cc(OC)cc(-c2nnc(SCc3ccc(C(=O)O)cc3)o2)c1	50.1µM*	18.9µM*	39.8µM*	5.1%	-24.1%	10.5%
CC1C/C(=C/c2ccccn2)C(=O)/C(=C/c2ccccn2)C1 (stereo not given)	44.7µM*	?	50.1µM*	?	-9.7%	10.4%
COC(=O)[C@]12CCCCC=C1N(Cc1ccco1)C(=O)[C@H](CC(=O)NCCC(C)C)C2	/	-2.7%	/	/	/	/
Nc1c(Cl)ncnc1N/N=C/c1ccnc2ccccc12	35.5µM*	-29.4%	?	5.1%	6.4%[57.1 µM]	9.2%
COc1ccc(N(S(=O)(=O)c2ccccc2)S(=O)(=O)c2ccccc2)c(N)c1	/	-3.1%	-11.2%[2.33 µM]	1.0%	-27.3%	20.1%
O=c1c2ccccc2c(-c2ccccc2)nn1-c1cc(Cl)ccc1[N+](=O)[O-]	14.5%	-15.6%	-8.2%[59 µM]	?	-28.8%[11.4 µM]	-10.8%
CCCCCOC(=O)Nc1ccc(S(=O)(=O)Nn2cnnc2)cc1	-11.9%	?	9.6%[59 µM]	-2.1%	89.1µM*	-1.5%
C=CCC[C@@H](Cc1ccc(F)cc1)C(=O)OC[C@@H]1CCCN1C(=O)[C@@H](CC=C)CC(=O)N[C@@H](CO)Cc1ccccc1	/	-0.2%	/	/	-18.6%	27.1%
O=C1N(Cc2cccc(C(F)(F)F)c2)c2ccccc2S(=O)(=O)N1c1cccc(Cl)c1	/	/	1.9%[59 µM]	0.3%	-7.3%	10.1%
Cc1ccccc1S(=O)(=O)NC(=O)C1(C)CCN1C(=O)Cc1cccs1 (stereo not given)	/	-16.6%	/	/	/	/
CC(=O)Nc1ccc(-c2ccnc3c2CC(C)(C(=O)Nc2cccc(OC(F)(F)F)c2)O3)cc1 (stereo not given)	/	-6.5%	/	/	/	/
O=C(CNc1cc(S(=O)(=O)N2CCOCC2)ccc1NCC1CCCO1)Nc1ccc(F)c(F)c1 (stereo not given)	-1.0%	-5.7%	?	?	-29.5%	11.6%
COc1ccc(CCN(C)CCCOc2ccc(S(=O)(=O)c3[nH]c4ccccc4c3C(C)C)cc2)cc1OC	39.8µM*	/	/	/	/	/
COC(=O)C1=C(C(=O)OC)SC2(S1)C(C(=O)OC)=C(C(=O)OC)SC1=C2c2cccc(C)c2NC1(C)C	2.8%	-13.0%	31.6µM*	?	?	-21.7%
O=[N+]([O-])c1ccc(S(=O)(=O)N/N=C/c2ccc3c(c2)OCO3)cc1	0.2%	-14.6%	50.1µM*	?	-13.8%	27.4%
CC(=O)C1=NOC2C(=O)N(c3ccc(Cl)cc3)C(=O)C12 (stereo not given)	9.2%	-5.2%	?	-31.7%	3.7%	48.1%
Cc1ccc(S(=O)(=O)Oc2ccc(/C=N/NC(=O)c3nn(C)cc3Cl)cc2)cc1	10.5%	-0.3%	-11.0%[59 µM]	-0.9%	-5.4%	20.6%
SMILES	Sfp inh	PLK1 PBD block	G9a inh	BAZ2B inh	JMJD2A Tudor	HP1b chromo inh
CC(C)N1C(=O)C(=O)N(CC(=O)N2c3ccccc3NC(=O)CC2C)C1=O (stereo not given)	/	-11.9%	-4.4%	-5.6%	-9.7%	16.0%
CCCn1c(CCCNC(=O)c2ccccc2OC)nc2ccccc21	/	/	-0.1%[59 µM]	0.2%	-5.8%	28.0%
CCOc1ccc(CN2CCc3nc(N4CCN(c5ccccn5)CC4)ncc3C2)cc1OC	/	/	?	79.4µM*	89.1µM*	17.0%
CCc1noc(-c2ccc(NCc3ccccc3)c([N+](=O)[O-])c2)n1	/	/	-19.6%[59 µM]	-6.5%	-11.6%	23.1%
CC(=O)Nc1sc2c(c1C(c1cccc(Cl)c1)N1CCN(CCO)CC1)CCCC2 (stereo not given)	-2.4%	-15.3%	50.1µM*	?	?	3.7%
COc1ccccc1NC(=O)c1ccc2nsnc2c1	22.3%	4.0%	-6.3%	-0.5%	12.6µM*	-4.6%
CCCOc1ccc(C2CC(=O)NC2=O)cc1 (stereo not given)	14.1%	21.2µM*	8.9%	-1.0%	?	?
CC[C@H]1[C@@H]2C=C[C@@H]3[C@H]4C/C=C\C(=O)NCCC[C@@H]5NC(=O)C(=C5O)C(=O)CC[C@@H]4C[C@@H]3[C@H]2C[C@H]1C	-5.2%	/	36.9%[59 µM]	/	/	/
Cc1cccc(C(=O)NC2CCN(C(=O)Nc3ccc(F)cc3)CC2)c1	10.6%	-10.6%	79.4µM*	-2.1%	-1.4%	-4.9%
O=C(CSc1nc2ccsc2c(=O)n1Cc1ccccc1F)NCc1ccccc1Cl	/	/	3.7%[59 µM]	-2.8%	-11.0%	-2.8%
CC(=O)c1cccc(NC(=S)NCc2ccco2)c1	19.8%	-14.8%	-4.5%	-30.9%	-16.7%	12.2%
Fc1ccc(NC(=S)Nc2ccc3nccnc3c2)cc1	?	-9.9%	39.8µM*	-16.5%	-16.3%	34.7%
CCCC[C@H](NC(C)=O)C(=O)N[C@H]1CC(=O)NCCCC[C@@H](C(N)=O)NC(=O)[C@H](Cc2c[nH]c3ccccc23)NC(=O)[C@H](CCCN=C(N)N)NC(=O)[C@@H](Cc2ccccc2)NC(=O)[C@H](Cc2cnc[nH]2)NC1=O	4.6%	/	/	/	/	/
CN(C)C(=S)NC(=O)C(c1ccccc1)c1ccccc1	6.0%	2.5%	79.4µM*	-22.9%	-1.4%	33.8%
Cc1ccc(S(=O)(=O)N2[C@@H](c3ccc(C(C)(C)C)cc3)C(C(=O)O)=CC[C@H]2c2cccs2)cc1	/	23.8µM*	/	/	-15.9%	14.3%
NC1=NC(c2cn(-c3ccccc3)nc2-c2cccs2)n2c(nc3ccccc32)N1 (stereo not given)	44.7µM*	2.1%	8.8%[2.33 µM]	-0.5%	?	4.8%
N#C/C(=C\c1cccs1)C(=O)NCc1ccccc1	7.9%	3.36µM*	23.3%[59 µM]	3.1%	39.8µM*	10.7%
Cc1cccc(Cn2c(C)c(C)c3cc(C(=O)NCCN4CCOCC4)ccc32)c1	-2.1%	-1.5%	39.8µM*	56.2µM*	50.1µM*	-5.4%
C/C(=N/NS(=O)(=O)c1ccc(Cl)cc1)c1ccncc1	-9.4%	?	/	-12.1%	5.3%	30.2%
COC(=O)C1=C(C)N=c2s/c(=C3\C(=O)Nc4ccccc43)c(=O)n2C1c1ccccc1 (stereo not given)	1.4%	/	7.94µM*	7.94µM*	/	/
CC(Nc1ccccc1)c1ccncc1 (stereo not given)	24.1%	2.4%	7.8%	-21.7%	-6.3%	63.7%
CC1Cc2ccccc2N1C(=O)c1cnc2n(c1=O)CCS2 (stereo not given)	-3.5%	-23.7%	44.7µM*	7.3%	-6.9%	33.7%
CC1CCCC(C)N1CCNC(=O)CCc1nnc2n(Cc3ccccc3)c(=O)c3ccccc3n12 (stereo not given)	18.1%	-1.8%	/	-9.7%	-28.2%	27.8%

Assay outcomes from PubChem BioAssay.
